Measured values from PubChem BioAssay (NCI).
This is part of a sample that, as a whole, favours compounds with a hit. Of some 83,000 tested, about 20% had one in any assay.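 Compound tested at a single concentration for 48 hours in 96-well plates; a percent growth value below 10 was scored as active.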 The source made the active and inactive calls.

Key:
Test in all cases: NCI-60 one-dose screen, 48 h (100 = growth as untreated, 0 = no growth, -100 = all killed)
Settings in all cases: 10 µM unless noted
NCI-H23 lung = test system: NCI-H23 lung
NCI-H322M lung = test system: NCI-H322M lung
HOP-62 NSCLC = test system: HOP-62 NSCLC
NCI-H460 lung = test system: NCI-H460 lung
HOP-92 NSCLC = test system: HOP-92 NSCLC
NCI-H522 lung = test system: NCI-H522 lung
A549/ATCC NSCLC = test system: A549/ATCC NSCLC
786-0 renal = test system: 786-0 renal
COLO 205 colon = test system: COLO 205 colon
DU-145 prostate = test system: DU-145 prostate
K-562 leukemia = test system: K-562 leukemia
MALME-3M melanoma = test system: MALME-3M melanoma
MDA-MB-231 breast = test system: MDA-MB-231 breast
RXF 393 renal = test system: RXF 393 renal
SF-268 CNS = test system: SF-268 CNS
SF-295 CNS = test system: SF-295 CNS
SF-539 CNS = test system: SF-539 CNS
UACC-257 melanoma = test system: UACC-257 melanoma
M14 melanoma = test system: M14 melanoma
HCT-15 colon = test system: HCT-15 colon

Measured: growth

CCOC(=O)C1=C(C)c2ccc(OC)c(OC)c2C1
inactive: NCI-H23 lung 91.8% | NCI-H322M lung 99.2% | HOP-62 NSCLC 88.5% | NCI-H460 lung 118% | HOP-92 NSCLC 79.2% | NCI-H522 lung 78.6% | A549/ATCC NSCLC 87% | 786-0 renal 81.4% | COLO 205 colon 113% | DU-145 prostate 115% | K-562 leukemia 102% | MALME-3M melanoma 123% | MDA-MB-231 breast 117% | RXF 393 renal 93.8% | SF-268 CNS 108% | SF-295 CNS 99.5% | SF-539 CNS 91.9% | UACC-257 melanoma 98.4% | M14 melanoma 126% | HCT-15 colon 97.3%

CC1=NCC2NC(=O)NC(C)=C12 (stereo not given)
inactive: NCI-H23 lung 103% | NCI-H322M lung 94.7% | HOP-62 NSCLC 97.9% | NCI-H460 lung 101% | HOP-92 NSCLC 87.7% | NCI-H522 lung 96.5% | A549/ATCC NSCLC 105% | 786-0 renal 96.9% | COLO 205 colon 108% | DU-145 prostate 104% | K-562 leukemia 110% | MALME-3M melanoma 96% | MDA-MB-231 breast 95% | RXF 393 renal 101% | SF-268 CNS 96.1% | SF-295 CNS 103% | SF-539 CNS 95.8% | UACC-257 melanoma 105% | M14 melanoma 98.5% | HCT-15 colon 103%

COc1c2ccoc2c(/C=C/C=O)c2oc(-c3ccccc3)cc(=O)c12
active: HCT-15 colon 3.15%
inactive: NCI-H23 lung 50.4% | NCI-H322M lung 87.7% | HOP-62 NSCLC 59.7% | NCI-H460 lung 89.4% | HOP-92 NSCLC 105% | NCI-H522 lung 67.9% | A549/ATCC NSCLC 91.3% | 786-0 renal 94.4% | COLO 205 colon 116% | DU-145 prostate 63.1% | K-562 leukemia 24.1% | MALME-3M melanoma 98% | MDA-MB-231 breast 66.3% | RXF 393 renal 79% | SF-268 CNS 39.8% | SF-295 CNS 51.3% | SF-539 CNS 38.3% | UACC-257 melanoma 108% | M14 melanoma 70.8%

CCOC(=O)c1sc(-c2ccc(OS(=O)(=O)c3ccccc3[N+](=O)[O-])c(C=O)c2)nc1C
inactive: NCI-H23 lung 50.6% | NCI-H322M lung 58.4% | HOP-62 NSCLC 117% | NCI-H460 lung 91.2% | HOP-92 NSCLC 65.6% | NCI-H522 lung 18.8% | A549/ATCC NSCLC 82.3% | 786-0 renal 80.3% | COLO 205 colon 117% | DU-145 prostate 78.1% | K-562 leukemia 12.8% | MALME-3M melanoma 37.8% | MDA-MB-231 breast 84% | RXF 393 renal 108% | SF-268 CNS 46.6% | SF-295 CNS 107% | SF-539 CNS 76.6% | UACC-257 melanoma 49.5%
active: M14 melanoma 5.91% | HCT-15 colon 6.3%

O=C1c2cc(Br)ccc2Oc2cc([N+](=O)[O-])ccc2N1c1ccc(I)cc1F
inactive: NCI-H23 lung 93% | NCI-H322M lung 103% | HOP-62 NSCLC 102% | NCI-H460 lung 102% | HOP-92 NSCLC 101% | NCI-H522 lung 96.2% | A549/ATCC NSCLC 82% | 786-0 renal 104% | COLO 205 colon 123% | DU-145 prostate 105% | K-562 leukemia 101% | MALME-3M melanoma 99.8% | MDA-MB-231 breast 101% | RXF 393 renal 94.5% | SF-268 CNS 93.1% | SF-295 CNS 98.2% | SF-539 CNS 101% | UACC-257 melanoma 97.6% | M14 melanoma 91.8% | HCT-15 colon 97.7%

CC(C)CCNCC(O)Cn1c2ccccc2c2ccccc21 (stereo not given)
inactive: NCI-H23 lung 25.4% | NCI-H322M lung 30.7% | HOP-62 NSCLC 18.1% | NCI-H522 lung 20.3% | A549/ATCC NSCLC 11.9% | 786-0 renal 25.2% | MDA-MB-231 breast 41.6% | SF-268 CNS 30.7% | SF-539 CNS 16.1% | M14 melanoma 11.8% | HCT-15 colon 14.9%
active: NCI-H460 lung 1.52% | HOP-92 NSCLC -13.7% | COLO 205 colon 2.79% | DU-145 prostate 9.71% | K-562 leukemia 1.84% | MALME-3M melanoma -12.3% | RXF 393 renal 8.43% | SF-295 CNS -40% | UACC-257 melanoma 1.45%

O=Cc1cc2ccccc2nc1Nc1nccs1
inactive: NCI-H23 lung 52.4% | NCI-H322M lung 91.8% | HOP-62 NSCLC 62.2% | NCI-H460 lung 61.8% | HOP-92 NSCLC 81% | NCI-H522 lung 83.1% | A549/ATCC NSCLC 96.9% | 786-0 renal 69% | COLO 205 colon 69.7% | DU-145 prostate 80.3% | K-562 leukemia 109% | MALME-3M melanoma 73.1% | MDA-MB-231 breast 68.6% | RXF 393 renal 53.2% | SF-268 CNS 54.8% | SF-295 CNS 92.9% | SF-539 CNS 87.3% | UACC-257 melanoma 102% | M14 melanoma 101% | HCT-15 colon 46.4%

CCCCCCn1c(=N)n(CC(O)COc2cccc(C)c2)c2ccccc21 (stereo not given)
inactive: NCI-H23 lung 11%
active: NCI-H322M lung -42.8% | HOP-62 NSCLC -74.6% | NCI-H460 lung -68.1% | HOP-92 NSCLC -6.11% | NCI-H522 lung -74.5% | A549/ATCC NSCLC -32.3% | 786-0 renal -86.5% | COLO 205 colon -94.4% | DU-145 prostate -22.4% | K-562 leukemia -2.58% | MALME-3M melanoma -90.9% | MDA-MB-231 breast -70.7% | RXF 393 renal -95.1% | SF-268 CNS -14.2% | SF-295 CNS -85.7% | SF-539 CNS -86.4% | UACC-257 melanoma -87.8% | M14 melanoma -75.2% | HCT-15 colon -18.8%
